Compound activity from PubChem BioAssay.
This is a sample that favours compounds with a hit; in the whole collection about 12% have one here.
BAZ2B inh = BAZ2B (human) inhibition; AlphaScreen BAZ2B-H3K14Ac peptide displacement; 360,000 tested, 4.4% active; AID 504333; Potency, µM (doses to about 114 µM), inactives show at the top dose activity change, negative = inhibition, most hits filed as inhibitors; Q9UIF8; further: on the % scale 0 is the no-effect control and ±100 the full control effect; nearly all actives have a fitted effect of over 60% in size
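In this displacement format the biotinylated H3(5-23) peptide acetylated at Lys14 serves as ligand at 50 nM, with BAZ2B at 50 nM in PBS pH 7.4 containing 0.01% Tween-20. Donor and acceptor beads are 10 ug/mL final.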
HP1b binding inh = inhibitors of HP1-beta chromodomain binding to methylated histone tails. AlphaScreen HP1-beta / biotin-H3K9me3 peptide binding. P83916. 390,000 tested, 0.56% active. Potency, µM (highest dose often 114 µM), inactives show at the top dose activity change, negative = inhibition, usual class: inhibitors; further: nearly all actives have a fitted effect of over 70% in size
Target sequence (P83916 whole entry, looked up): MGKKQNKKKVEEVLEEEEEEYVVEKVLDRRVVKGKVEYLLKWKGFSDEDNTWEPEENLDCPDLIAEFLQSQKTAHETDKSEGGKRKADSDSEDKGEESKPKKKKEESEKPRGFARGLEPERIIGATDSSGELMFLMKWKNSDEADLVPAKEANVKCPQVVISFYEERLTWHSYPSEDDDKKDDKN
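AlphaScreen: HP1-beta (50 nM) preformed 30 min with biotin-H3(1-18)K9me3 peptide (50 nM) in PBS pH 7.4, 0.01% Tween-20. Compound added for 30 min at RT, then streptavidin donor/nickel chelate acceptor beads (10 ug/mL) for 30 min.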
G9a inh = G9a (human) methyltransferase inhibition; Q96KQ7; G9a H3K9 monomethylation, AlphaScreen, 2 h; Potency, µM (highest dose often 102 µM), for inactives: top-dose activity, negative = inhibition, most hits filed as inhibitors; 350,000 tested, 8.8% active; further: on the % scale 0 is the no-effect control and ±100 the full control effect; nearly all actives have a fitted effect of over 75% in size
Target sequence (Q96KQ7 913-1193 limits assumed): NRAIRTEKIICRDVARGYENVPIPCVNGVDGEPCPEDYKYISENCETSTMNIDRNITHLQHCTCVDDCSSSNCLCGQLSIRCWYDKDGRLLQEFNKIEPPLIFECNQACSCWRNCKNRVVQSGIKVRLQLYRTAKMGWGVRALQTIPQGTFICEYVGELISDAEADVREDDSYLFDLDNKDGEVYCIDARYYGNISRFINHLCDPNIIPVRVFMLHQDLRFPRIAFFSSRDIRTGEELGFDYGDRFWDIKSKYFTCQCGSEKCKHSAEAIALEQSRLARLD
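AlphaScreen detection with an anti-monomethyl H3K9 antibody quantified product after a 2 h room-temperature reaction containing 500 nM biotinylated H3K9 peptide, 20 µM SAM and 20 nM enzyme, which had been preincubated 15 min with compound.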
Sfp inh = inhibitors of Bacillus subtilis Sfp phosphopantetheinyl transferase; Biochemical Sfp PPTase activity, qHTS; Potency, µM, inactives show largest response in the series, negative = inhibition, most hits filed as inhibitors; Q9F4F7; AID 1490; 310,000 tested, 3.5% active;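 further: the enzyme is Sfp with the accession as filed and its product quenches rhodamine fluorescence; 0% = enzyme reaction without inhibitor and -100% = no enzyme wells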
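With Hepes-Na pH 7.6 buffer containing 10 mM MgCl2, Sfp (15 nM) modified BHQ-2-YbbR (12.5 uM) using rhodamine-CoA (5 uM). Two reads 30 minutes apart at 525/598 nm yielded each well's rate.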
JMJD2A Tudor inh = blocks the human JMJD2A Tudor domain | AlphaScreen JMJD2A-Tudor / H3K4me3 peptide binding | O75164 | 390,000 tested, 4.4% active | AID 504339 | Potency, µM (titrated, usually from 114 µM), without a hit: at the highest dose activity change, negative = inhibition, most hits filed as inhibitors; further: on the % scale 0 is the no-effect control and ±100 the full control effect; nearly all actives have a fitted effect of over 50% in size
The depositor's hits bear a star; ? = inconclusive; · = not tested or not shown; [ ] = dose if it differs, or a comment. The call rests on the fitted dose curve; in most records, active means well fitted curve in the direction sought with a large enough effect; inconclusive means small, poorly fitted or top-dose-only effect, or another doubt; inactive means no such curve, though single readings can be large; an effect the other way counts as inactive or inconclusive. Potency means the concentration at half of the fitted maximal effect.

SMILES	BAZ2B inh	HP1b binding inh	G9a inh	Sfp inh	JMJD2A Tudor inh
C=CCNC(=O)c1ccccc1NS(=O)(=O)c1ccc(SC)cc1	1%	34%	-4%[12.7 µM]	11%	-1%
CCOc1ccc(Nc2ccc(N)c(S(=O)(=O)O)c2)cc1	·	50µM*	·	·	56µM*
CCC(=O)N1N=C(c2ccc(C)o2)CC1c1ccc(N(C)C)cc1 (stereo not given)	?	-5%	50µM*	-1%	?
Cc1cc(=O)[nH]c(=S)n1-c1ccccc1	8%	38%	?	-20%	?
Cc1ccc(C)c(N(C(=O)Cn2nnc3ccccc32)C(C(=O)NCc2ccco2)c2ccncc2)c1 (stereo not given)	-9%	27%	-30%[12.7 µM]	2%	-18%
CCC1CCc2nc3sc(C(=O)Nc4ccc(F)c(Cl)c4)c(N)c3cc2C1 (stereo not given)	7%	-5%	2%[59 µM]	·	-8%
O=C1c2cccnc2C(=O)N1C1CCCCC1	79µM*	31%	108%[59 µM]	23%	-8%
CCCCN1C(=O)CC(Sc2ncccc2C(=O)O)C1=O (stereo not given)	-21%	44%	-7%	21%	1%
CS(=O)(=O)Oc1ccc2c(c1)O/C(=C\c1cccnc1)C2=O	-15%	-16%	·	-13%	-22%
CC(C)OC(=O)c1cc2c(ccn2C)n1CC(=O)N(Cc1ccccc1)c1ccccc1	25µM*	?	25µM*	-15%	18µM*
CCN(CC)C(=O)CSC1=N/C(=C/c2ccco2)C(=O)N1c1ccc(OC)c(Cl)c1	?	6%	25µM*	?	-26%
Cc1cccc(NC(=O)C2CCN(C(=O)[C@@H]3Cc4ccccc4CN3)CC2)c1	-9%	31%	?	6%	-14%
COc1ccc(C(=O)Oc2c(OC)cc(C(=S)N3CCOCC3)cc2OC)cc1OC	-12%	?	-9%[0.501 µM]	40µM*	?
COc1cc(-c2nc3ccc(N4CCN(C)CC4)cc3[nH]2)cc(OC)c1OC	-35%	5%	40µM*	-9%	-5%
COc1cc2c(cc1OC)C1=C(C#N)CN(CC(=O)O)CN1CC2	79µM*	-24%	35µM*	-12%	22µM*
CC(C)CCNC(=O)NC(=O)CSc1ccc(S(=O)(=O)N2CCOCC2)cn1	-5%	-10%	1.6µM*	·	-16%
COc1cc(OC)c(OC)cc1/C=C1\Oc2cc(OS(C)(=O)=O)ccc2C1=O	-35%	-4%	40µM*	-4%	?
O=C(O)C1=C(C2CCCCC2)C(=O)c2ccccc21	·	15%	·	·	-14%
COc1ccc(C2c3cccn3CCN2S(=O)(=O)c2ccccc2[N+](=O)[O-])cc1OC (stereo not given)	?	13%	?	·	?
CCOc1ccc(-c2cc(OC(=O)c3ccc(F)cc3)c3c(C)oc(C)c3c(=O)c2)cc1	?	-9%	?	·	?
CCOC(=O)C1=C(O)/C(=C/c2ccccn2)SC1=Nc1ccc(Cl)cc1	-33%	14%	-6%	32µM*	-25%
NS(=O)(=O)c1ccc(NC(=S)NCc2ccc(Cl)cc2)cc1	-26%	?	8.9µM*	22µM*	-23%
N#C/C(=C(\O)c1ccco1)c1ccccn1	-6%	37%	?	-1%	?
COc1ccccc1OCC(=O)NN1Cc2ccccc2C1=N	-1%	35%	?	14%	4%
Nc1c2c(=O)[nH]c(O)cc2nn1-c1ccccc1	·	4%[57 µM]	·	·	-16%
Cc1c(Cc2ccccc2)c(=O)oc2cc(OCc3nn[nH]n3)ccc12	7%	38%	?	79µM*	10%
O=c1cc2oc3cc(O)c(O)cc3c(-c3ccccc3O)c-2cc1O	7.9µM*	14µM*	16µM*	79µM*	4µM*
C[C@@]12C=Cc3occc3[C@H]1CC[C@]13CC(=O)[C@@H](CC[C@H]12)C3	·	1%	·	-18%	-19%
